# From the supplement of paper PMC4166925
# ± gives the standard deviation of the averaged measurements. Over roughly 33,000 sequences, “E-score (dimensionless, -0.5 to 0.5)” has its median near -0.046; the highest 2% begin near 0.36. The full list was thinned out, with the highest values kept by preference.
# Test system: T1, SpTbr T-box DNA-binding domain (GST fusion)
# T1 sequence: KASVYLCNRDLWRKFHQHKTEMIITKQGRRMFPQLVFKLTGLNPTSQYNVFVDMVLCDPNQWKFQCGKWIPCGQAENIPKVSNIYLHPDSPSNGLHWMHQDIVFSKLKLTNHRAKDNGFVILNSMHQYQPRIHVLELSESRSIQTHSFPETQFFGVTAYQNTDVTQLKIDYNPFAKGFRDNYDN
# Assay: PBM E-score of 8-mer (E-score (dimensionless, -0.5 to 0.5)); Tbr is Tbrain of the sea star Patiria miniata (Pm) or the sea urchin Strongylocentrotus purpuratus (Sp); higher = stronger binding preference
# Details: the construct has about 5 more residues each side
# Method in brief: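 Expression of GST-fused Tbr T-box DNA-binding domains, each holding the full T-box plus roughly five flanking residues, was carried out in BL21 E. coli at 20 °C, with purification by glutathione affinity chromatography. Universal Agilent arrays made double-stranded by primer extension were incubated with the protein at 200 nM in PBS (pH 7.5), then scanned and quantified. All ungapped 8-mers were scored from probe intensities, and each received an enrichment E-score from the Universal PBM Analysis Suite, averaged over duplicate arrays.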
row,Sequence,PBM E-score of 8-mer
1,ACACCTCA,0.4607 ± 0.0039
2,CCGCGAAA,0.32 ± 0.025
3,AGTTACTG,-0.0684 ± 0.048
4,CACTTGTA,0.116 ± 0.046
5,CGTGCACG,0.00996 ± 0.044
6,ACACGCCA,0.205 ± 0.0044
7,AGAGCCAG,0.0237 ± 0.035
8,ATACCTCC,-0.0183 ± 0.066
9,AGTCGCAG,0.0537 ± 0.061
10,AATCTCAC,0.366 ± 0.016
11,AGATGTGC,0.161 ± 0.011
12,CGAGGTCC,-0.207 ± 0.017
13,TCGCCAGA,0.0255 ± 0.017
14,AGCCAGAA,-0.268 ± 0.024
15,CAAGTGTG,0.453 ± 0.0056
16,AGAAGACA,0.0347 ± 0.065
17,AAGGTACG,-0.0434 ± 0.066
18,GAGTATGA,-0.047 ± 0.066
19,GCAGAGAA,-0.328 ± 0.0058
20,AAGGGGCA,-0.297 ± 0.042
21,ATAGCCGG,-0.203 ± 0.015
22,AGCGACAC,0.332 ± 0.022

row,Sequence,PBM E-score of 8-mer
1,AGTTGACG,0.226 ± 0.0068
2,CTGCTAAC,0.321 ± 0.029
3,GATGTCCA,-0.22 ± 0.056
4,GTGCCATA,0.222 ± 0.024
5,CTCACCAC,0.218 ± 0.037
6,ACGTCACG,0.217 ± 0.057
7,CGTCGAGA,-0.0352 ± 0.014
8,AACCATGG,-0.0415 ± 0.0021
9,CCTCACGC,0.322 ± 0.036
10,ACACTTTG,0.379 ± 0.005
11,AATCGCAG,0.0391 ± 0.046
12,CCCAAATC,-0.108 ± 0.11
13,CCTAACAC,0.4165 ± 0.0028
14,GTCTCTCA,0.0648 ± 0.045
15,ATTCACTG,0.0169 ± 0.045
16,CGCCACAG,0.0527 ± 0.03
17,AGTGGAGA,-0.0675 ± 0.13
18,GACGGGCC,-0.12 ± 0.046
19,AGGTTGAT,-0.0456 ± 0.014
20,GAGATTGC,0.116 ± 0.014
21,AGTGTTAG,0.3895 ± 0.00056
22,GGGGGTTA,-0.156 ± 0.038

row,Sequence,PBM E-score of 8-mer
1,AGTTGTTA,0.369 ± 0.04
2,ACTTGAGG,-0.00245 ± 0.078
3,GTTGCGAA,0.393 ± 0.0099
4,CACAAGTC,0.166 ± 0.039
5,ACACTGTA,0.172 ± 0.036
6,GATGTGAC,0.273 ± 0.019
7,CCACAACC,0.113 ± 0.015
8,CTTTCTAA,-0.187 ± 0.023
9,TCACACCA,0.4853 ± 0.0026
10,GTCAAGGA,-0.0692 ± 0.085
11,GACGCGAA,0.138 ± 0.006
12,ACGTGTTG,0.367 ± 0.00092
13,ACAACCAT,0.0868 ± 0.041
14,GATAGCCC,-0.217 ± 0.0042
15,ACAAAGGT,0.119 ± 0.0064
16,AAACACCT,0.442 ± 0.015
17,ACTCACCA,-0.0326 ± 0.014
18,ATGTGCGG,0.0899 ± 0.0075
19,GTGGCCGA,0.0547 ± 0.071
20,ACAAGTGA,0.243 ± 0.07
21,GCCTAAGA,-0.128 ± 0.039
22,ATACTTGG,-0.22 ± 0.046

row,Sequence,PBM E-score of 8-mer
1,ATGTGTTC,0.111 ± 0.064
2,CACTCTCC,0.0753 ± 0.021
3,ATACTAGA,-0.222 ± 0.11
4,AAGGGTGA,0.136 ± 0.04
5,CCACGCGA,0.172 ± 0.028
6,ATAGGGAG,-0.00632 ± 0.036
7,CACCTCCC,0.389 ± 0.017
8,TCTGACAA,-0.0245 ± 0.056
9,ACACCATA,0.231 ± 0.071
10,AACGTGTG,0.4114 ± 0.0041
11,CTTAACCC,-0.000625 ± 0.011
12,GCAAAAAA,-0.111 ± 0.022
13,AGCAGGTC,-0.0223 ± 0.011
14,GCTACCTA,-0.0771 ± 0.051
15,AACGCCTC,0.35 ± 0.0088
16,CAAGCTAC,-0.147 ± 0.014
17,GGTACTAC,-0.3 ± 0.033
18,ATCGCACA,0.366 ± 0.0063
19,ATAGTGTG,0.388 ± 0.026
20,TATGAACA,-0.0802 ± 0.022
21,CTCGGGCC,-0.167 ± 0.0065
22,ACCTCACG,0.239 ± 0.005

row,Sequence,PBM E-score of 8-mer
1,ATCCTGTA,-0.104 ± 0.036
2,CAGAAACC,-0.106 ± 0.08
3,TCGTGTCA,0.294 ± 0.0086
4,AGGTGGAA,0.0503 ± 0.028
5,AAACTACA,0.014 ± 0.14
6,AGACTGAT,-0.168 ± 0.062
7,ATGGTGTA,0.127 ± 0.015
8,TTGTGAAA,0.361 ± 0.04
9,ATCTCCGG,0.0811 ± 0.031
10,ATCGCCTC,0.169 ± 0.061
11,ATGATGGA,-0.179 ± 0.029
12,CACCTCGG,0.402 ± 0.0072
13,ACACCCTG,0.415 ± 0.024
14,GCAGGTAA,-0.0374 ± 0.063
15,CCCACCTC,0.251 ± 0.043
16,ATTCGCGA,0.392 ± 0.02
17,GAGTGTAC,-0.0659 ± 0.019
18,ATTACTTA,-0.154 ± 0.05
19,CAAGGTGA,0.392 ± 0.0089
20,GGGTGATA,0.253 ± 0.0088
21,TATTCGCA,0.369 ± 0.0054
22,ACACCAAA,0.315 ± 0.013
